PubChem BioAssay (NCI)
About 79,000 compounds went through this panel and 15% of them were active in at least one assay; those are over-represented in the sample as a whole. Cut-off read from the data, not from the text of the source: active = growth inhibition above about 70%; inactive = the rest.

Assays:
[1] = NCI Yeast Anticancer Drug Screen. Data for the rad50 strain (AID 155);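 note: 0% = growth of vehicle-only cultures of the same strain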; details: S. cerevisiae rad50 strain growth inhibition; at 50.0 µM; stronger effect = higher value
Method in brief: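 DNA repair mutant yeast, compound exposure, growth read-out; inhibition is taken relative to vehicle.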

[2] = NCI Yeast Anticancer Drug Screen. Data for the mec2-1 strain (AID 157); details: S. cerevisiae mec2-1 strain, at 50.0 µM, stronger effect = higher value
Method in brief: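 mec2-1 yeast strain, carrying an alteration in DNA damage repair or cell cycle control, was exposed to compounds; growth inhibition was measured relative to vehicle-treated controls.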

[3] = NCI Yeast Anticancer Drug Screen. Data for the sgs1 mgt1 strain (AID 161);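 note: 0% = growth of cultures given vehicle only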; details: S. cerevisiae sgs1 mgt1 strain, at 50.0 µM, stronger effect = higher value
Method in brief: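 Growth of a repair-deficient yeast mutant was monitored after compound treatment and expressed as inhibition relative to vehicle-treated cultures.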

[4] = NCI Yeast Anticancer Drug Screen. Data for the cln2 rad14 strain (AID 165);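 note: 0% = growth equal to vehicle treated cultures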; details: S. cerevisiae cln2 rad14 strain, at 50.0 µM, stronger effect = higher value
Method in brief: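 Yeast carrying cln2 and rad14 alterations (cell cycle control and DNA damage repair) were exposed to compounds. Growth inhibition was measured against vehicle-treated controls.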

[5] = NCI Yeast Anticancer Drug Screen. Data for the bub3 strain (AID 167); details: S. cerevisiae bub3 mutant strain, at 50.0 µM, stronger effect = higher value
Method in brief: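 In this screen, a yeast mutant lacking normal mitotic checkpoint function is challenged with compound. Relative growth versus vehicle gives the inhibition value.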

[6] = NCI Yeast Anticancer Drug Screen. Data for the mlh1 rad18 strain (AID 175); details: S. cerevisiae mlh1 rad18 strain growth inhibition; at 50.0 µM; stronger effect = higher value
Method in brief: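 Growth inhibition of the yeast strain was measured after compound exposure and expressed relative to vehicle-treated controls. The strain carries defined defects in DNA damage repair.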

Measured: growth inhibition

CN(CC(C)(C)C(O)c1ccccc1)C(=O)c1ccccc1 (stereo unspecified)
inactive: [1] 0.95% | [2] -5.7% | [3] 12.7% | [4] 20.7% | [5] 8.2% | [6] 12.6%

CNC(C#N)c1ccc(OC)cc1 (stereo unspecified)
inactive: [1] 3.55% | [2] 17.9% | [3] -26.9% | [4] -17.4% | [5] -9.75% | [6] -28.4%

O=C(c1ccccc1O)N1CCCCC1
inactive: [1] 32.1% | [2] 25.2% | [3] 12.5% | [4] 13.9% | [5] 16.6% | [6] 11.3%

NC(N)=NC1CCc2ccccc2C1 (stereo unspecified)
inactive: [1] 4.4% | [2] -2.85% | [3] -4% | [4] -5.1% | [5] -0.6% | [6] -5.1%

c1ccc(CNCCNCc2ccccn2)nc1
inactive: [1] 25.4% | [2] 7.45% | [3] 16.1% | [4] -61.1% | [5] -1.15% | [6] 16.8%

CCCCN(CCCC)CC(C)O (stereo unspecified)
inactive: [1] -21.8% | [2] -35.8% | [3] -22.4% | [4] 16.9% | [5] -12.9% | [6] -18.6%

O=C(N=Nc1c(O)[nH]c2c(Cl)cc(Cl)cc12)C(=O)Nc1cccc(C(F)(F)F)c1
inactive: [1] -8.85% | [2] -14% | [3] -24.6% | [4] 13.8% | [5] -23.8% | [6] -14%

C1CCCCC2(CCCCCCCCC3(CCC1)OCCO3)OCCO2
inactive: [1] -2% | [2] -21.2% | [3] -8.5% | [4] 25.6% | [5] 1.1% | [6] -5.25%

CC1(C)[C@@H]2CC[C@]1(C)[C@H](OC(=O)/C=C/c1ccccc1)C2
inactive: [1] 1.9% | [2] -39.8% | [3] -11.4% | [4] 8.5% | [5] -16% | [6] -1.5%

CCOC(=O)C1C=C1C(C)(C)O (stereo unspecified)
inactive: [1] -15.4% | [2] 9.3% | [3] -13.1% | [4] 1% | [5] 3.9% | [6] -32.9%

O=C(C[n+]1ccccc1)N/N=C(\Cc1nc2ccc([N+](=O)[O-])cc2[nH]c1=O)C(=O)Nc1cc(Cl)c(Cl)cc1Cl
inactive: [1] 24.2% | [2] 10.1% | [3] 2.5% | [4] -27.8% | [5] 16.9% | [6] 9.35%

N=N/C(=C\c1c(O)[nH]c2ccccc12)c1ccccc1
inactive: [1] -7.35% | [2] 13.6% | [3] 34.2% | [4] -35.2% | [5] 57.3% | [6] -8.75%

Cc1nn(CO)c(C)c1Br
inactive: [1] 9.8% | [2] -18.4% | [3] 5.9% | [4] 21.8% | [5] -2.6% | [6] 11.7%

COC(=O)C1(CC(=O)/C=C/c2ccccc2)NC(=S)NC(=O)C1C#N (stereo unspecified)
inactive: [1] 15.7% | [2] -3.65% | [3] -8.4% | [4] 10.1% | [5] -19.9% | [6] 9.9%

O=c1cc(-c2ccc(Cl)cc2)oc(-c2ccc(Cl)cc2)c1
inactive: [1] 5.5% | [2] -7.65% | [3] 4.05% | [4] -35.9% | [5] 0.7% | [6] 2.8%

S=C(OCCCCCn1cnc2c(=S)nc[nH]c21)Oc1ccccc1
inactive: [1] -13% | [2] 16% | [3] 7.1% | [4] -45.8% | [5] -5.25% | [6] -12.7%

Oc1cc2c(cc1O)C1c3ccc(O)c(O)c3OCC1(O)C2 (stereo unspecified)
inactive: [1] 21.9% | [2] 13% | [3] 22.7% | [4] -1% | [5] 9.4% | [6] 22.4%

COCC(O)CC#N (stereo unspecified)
inactive: [1] 14.1% | [2] 4% | [3] -3.65% | [4] 7.65% | [5] 9.65% | [6] 3.9%

O=c1c2cc3c(=O)n(O)c(=O)c3cc2c(=O)n1O
inactive: [1] 12.4% | [2] -18.2% | [3] -9.45% | [4] 6.75% | [5] 3.25% | [6] -90.4%

Cc1cc(CN(C)C)cc(C(C)C)c1O
inactive: [1] 1.85% | [2] -0.9% | [3] -12% | [4] 34.1% | [5] 12.8% | [6] -3.95%

Nc1nc(SCC(=O)O)[nH]c(=O)c1NS(=O)(=O)c1ccccc1[N+](=O)[O-]
inactive: [1] 21.4% | [2] -4.1% | [3] -2.4% | [4] 23.1% | [5] 2.75% | [6] 5.6%

CCOC(=O)C1=C(C(C)=O)C(c2cccc([N+](=O)[O-])c2)C(C(C)=O)=C(C(=O)OCC)N1
inactive: [1] -1.8% | [2] 4.05% | [3] -8.8% | [4] -2.8% | [5] -13.6% | [6] 7.25%

O=C(O)CCC(=O)NNc1nc2ccccc2s1
inactive: [1] 22.1% | [2] 2% | [3] 29.1% | [4] 19.8% | [5] -13.2% | [6] 44.4%

Nc1ccc2[nH]c(=O)c(=O)[nH]c2c1
inactive: [1] 2% | [2] 14.7% | [3] -24.1% | [4] 4.95% | [5] 1.1% | [6] 14.8%

O/N=C(/CC(O)(C(F)(F)F)C(F)(F)F)c1ccccc1
inactive: [1] -9.1% | [2] -18% | [3] -7.9% | [4] -38.8% | [5] -6.9% | [6] 11.8%

O=C(C[n+]1cc(Br)cc(Br)c1)c1ccc(Cl)cc1
inactive: [1] -9.6% | [2] -15.8% | [3] -13% | [4] -13.8% | [5] -30.1% | [6] -7.9%

Clc1ccc(C2N(Cc3ccccc3)CCC3CCCCN32)cc1Cl (stereo unspecified)
inactive: [1] -10.1% | [2] -21.6% | [3] 13.7% | [4] 26.1% | [5] -10.1% | [6] -1.4%

Cc1ccc(NC(=S)Nc2ccccc2C)nc1
inactive: [1] 5.95% | [2] 9.35% | [3] 27.9% | [4] 13.1% | [5] 2.6% | [6] 18.9%

O=C1CC2(CCC(O)(c3ccc(Cl)cc3)C(C(=O)c3ccc(Cl)cc3)C2)C(=O)c2ccccc2N1 (stereo unspecified)
inactive: [1] -15.1% | [2] -3.55% | [3] -16.9% | [4] -23.5% | [5] -19.4% | [6] -48.6%

C=CC1=C(C)C2=NC1=CC1=NC(=CC3=C(C)C4=C(O)C(C(=O)OC)C(=C5NC(=C2)C(C)C5CCC(=O)OC)C4=N3)C(CC)=C1C (stereo unspecified)
inactive: [1] 10.1% | [2] 11.3% | [3] -48.8% | [4] 7.95% | [5] 4.95% | [6] -12.5%

COc1cc(C2(C)SCCCS2)c(I)c(OC)c1OC
inactive: [1] -8.55% | [2] -3.05% | [3] -8.15% | [4] 13.2% | [5] 2.85% | [6] -14.4%

Cc1ccc[n+](CCCCCCCC[n+]2cccc(C)c2)c1
inactive: [1] 54.7% | [2] 2.7% | [3] 44.4% | [4] -2.25% | [5] 3.4% | [6] 33.2%

O=C(O)C(c1ccccc1)C(F)(F)F (stereo unspecified)
inactive: [1] -1.45% | [2] 11.1% | [3] 2.45% | [4] -10.4% | [5] -2.1% | [6] 0.85%

Oc1c(Br)cc(Br)cc1/C=C/NC(=S)NC1CC2CC1C1C=CCC21 (stereo unspecified)
inactive: [1] 28.2% | [2] 32.1% | [3] 10.6% | [4] -6.15% | [5] 5.15% | [6] 55.9%

NCC1OC(n2cnc3c(N)ncnc32)CC1O (stereo unspecified)
inactive: [1] -16.1% | [2] -2.75% | [3] -17.8% | [4] 0.65% | [5] -28.6% | [6] -7.85%

CCCNc1cc2c(cc1Br)-c1ccccc1C2=O
inactive: [1] -18.8% | [2] -3% | [3] -10.2% | [4] -16.1% | [5] 19.1% | [6] -0.65%

c1ccc(C(c2ccc3c(c2)CCCC3)C(c2ccccc2)(c2ccccc2)c2ccccc2)cc1 (stereo unspecified)
inactive: [1] -0.05% | [2] -0.05% | [3] 4.7% | [4] 16.5% | [5] -3.65% | [6] 25.4%

Cc1cccc(Nc2c(C(=O)O)cnc3cc4c(cc23)OCO4)c1
inactive: [1] -3.4% | [2] -4.85% | [3] 3.45% | [4] -49.8% | [5] -5.85% | [6] -6.1%

COC(=O)C[C@@]1(C(=O)OC)[C@@H](C(=O)OC)C(C(=O)OC)=NN1C
inactive: [1] -5.35% | [2] -18.4% | [3] 0.85% | [4] -49% | [5] 18.1% | [6] -4.45%

CCO[Si](C)(CCC#N)OCC
inactive: [1] 6.05% | [2] -64% | [3] -12.7% | [4] 30.9% | [5] -31.6% | [6] 4.75%

C/C(=N\N)c1ccc(-c2ccccc2)cc1
inactive: [1] 10.6% | [2] 8.9% | [3] 6.45% | [4] -32.8% | [5] -30.7% | [6] -5.4%
